# FMDV antiviral: antivirals against foot and mouth disease virus. Potency, µM (top dose mostly 57.9 µM), hits mostly inhibitors. FMDV antiviral cell-based qHTS. AID 1159524. hit rate 1.2% among 410,000; calls by dose curve; tested in HEK293T cells; further: read-out not given here; nearly all actives have a fitted effect of over 45% in size
# HCV inh: inhibitors of hepatitis C virus infection. Huh7.5.1 HCVcc-Cre infection, luciferase reporter, 44 h. Potency, µM (top dose mostly 41.8 µM), most hits filed as inhibitors. hit rate 3.4% among 340,000. AID 651820
#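 HCVcc-Cre virus at an moi near 0.5 was added right after compound to cells cultured 4 h from seeding (1,000 cells/well). Luciferase activity was determined 44 h later, 15 min after substrate addition at RT.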
# Marburg entry inh: Marburg virus entry inhibition; Potency, µM (series often up to 37.8 µM), usual class: inhibitors; AID 540276; Marburg virus pseudotyped entry inhibition, cell reporter; hit rate 1.8% among 300,000; calls by dose curve; tested in HEK293 cells
# RE007 growth inh: less growth of the S. pombe RE007 Vpr strain | S. pombe RE007 Vpr strain, BacTiter-Glo ATP luminescence, 24 h | Potency, µM (doses to about 92.2 µM), hits mostly inhibitors | hit rate 0.21% among 360,000; active means well fitted falling curve with a large enough effect; inconclusive means small, poorly fitted or top-dose-only effect; inactive means no such curve, though single readings can be large or run the other way; further: nearly all actives have a fitted effect of over 50% in size
#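 Fission yeast strain RE007, carrying one chromosomally integrated HIV-1 vpr copy, was seeded at OD 0.01 in PMG+AL medium with 23 nL pinned compound. After 24 h at 30 °C and 99% humidity, viability was read by BacTiter-Glo luminescence.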
# LASV entry inh: inhibitors of Lassa virus binding or cell entry. Lassa virus pseudotype entry inhibition, cell reporter. Potency, µM (titrated, usually from 37.9 µM), actives largely listed as inhibitors. hit rate 1.2% among 300,000; calls by dose curve; tested in HEK293 cells; further: nearly all actives have a fitted effect of over 50% in size
# Sm TGR block: blocks Schistosoma mansoni thioredoxin glutathione reductase; Potency, µM (series often up to 114 µM), actives largely listed as inhibitors; hit rate 3% among 360,000; AID 485364; purified TGR, DTNB reduction, TNB absorbance 405 nm; Q962Y6; further: nearly all actives have a fitted effect of over 60% in size
#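 Kinetic colorimetric format: TGR-catalysed, NADPH-driven DTNB reduction monitored via TNB absorbance. Enzyme dispensed at 20 nM; compound exposure 15 min at room temperature before reaction start.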
# Hits are given with their value; i = inactive; ? = inconclusive; nt = no result shown; [ ] = dose if it differs, or a comment. Rows were chosen to be rich in hits. Some 7.2% of all compounds tested hit in one or more screens of this group. Unless noted, the call rests on the fitted dose curve; in most records, active means well fitted curve in the direction sought with a large enough effect; inconclusive means small, poorly fitted or top-dose-only effect, or another doubt; inactive means no such curve, though single readings can be large; an effect the other way counts as inactive or inconclusive.
SMILES,FMDV antiviral,HCV inh,Marburg entry inh,RE007 growth inh,LASV entry inh,Sm TGR block
O=S(=O)(Cc1ccccc1)c1cnc2ccccc2n1,11µM,i,i,i,i,i
O=C(O)c1[nH]c2ccc(Cl)cc2c1CC(=O)N1CCN(C(=O)c2ccco2)CC1,i,i,i,i,i,22.4µM
COC(=O)c1cccc(CN2C(=O)SC(Nc3ccc(Br)cc3)C2=O)c1 (configuration not stated),i,nt,i,nt,i,i
CN(C)CCC(O)c1ccccc1 (configuration not stated),i,i,i,i,i,i
CC1CCN(C(=O)c2ccc3c(c2)N(Cc2ccccc2)C(=O)c2ccccc2S3(=O)=O)CC1,i,nt,?,nt,i,i
CCc1nnc(NC(=O)c2nc(Cl)ccc2Cl)s1,i,i,nt,i,nt,i
CCCCCC(=O)N(O)C1CC(=O)N(c2ccccc2)C1=O (configuration not stated),i,i,i,10µM,i,?
COCCNC(=O)CSc1nnc(NC(=O)Nc2ccc(C)cc2)s1,i,nt,nt,nt,i,i
CC(C)(C)c1ccc(C(=O)Nc2ccc3nc(SCC(=O)N4CCCC4)sc3c2)cc1,10µM,nt,?,nt,?,i
CCN(C(=O)Cn1cnc2c1c(=O)n(C)c(=O)n2C)c1ccccc1C,i,nt,nt,nt,i,i
Cc1c(C)n(CCc2ccccc2)c2ncnc(NCCCN(C)C)c12,i,?,8.9µM,i,i,i
Cc1ccc(CS(=O)Cc2ccc(C(=O)NC3CCCCCC3)o2)cc1 (configuration not stated),i,i,nt,i,nt,?
Cc1ccc(-c2[nH]nc(N)c2N=Nc2ccccc2C)cc1,i,?,8.2µM,?,?,i
CC1(NC(=O)N2CCCCC2)CCS(=O)(=O)C1 (configuration not stated),i,i,i,i,i,i
CCc1ccc(C(=O)COC(=O)c2cccs2)cc1,i,i,i,nt,nt,i
COC(=O)CCC(=O)OC1(C)C(=O)C=C2C=C(C3CC3)N(Cc3ccc(OC)cc3)C=C2C1=O (configuration not stated),i,3.5µM,i,i,nt,i
O=C(COC(=O)/C=C/c1ccc(F)cc1)Nc1cc(C(F)(F)F)ccc1N1CCOCC1,i,i,i,i,i,i
Cc1noc(C)c1NC(=O)N(C)C[C@@H]1Oc2ccc(NS(=O)(=O)c3c(C)noc3C)cc2C(=O)N([C@H](C)CO)C[C@H]1C,i,3.2µM,nt,i,nt,nt
c1ccc(CNc2nc(-c3ccccn3)nc3ccccc23)cc1,?,3.16µM,?,i,?,i
COc1ccc(CCNC(=O)CS(=O)(=O)Cc2nc(-c3cccc(Cl)c3)oc2C)cc1OC,?,nt,i,nt,i,i
CCN1CCN(c2ccc(NC(=O)c3ccc([N+](=O)[O-])o3)cc2Cl)CC1,i,?,?,i,?,?
COc1ccc(CCN2C(=O)CN(C3CCCCCC3)C(=O)C2c2ccc(Cl)cc2)cc1OC (configuration not stated),i,nt,nt,nt,i,i
O=C(/C=C/c1ccc(Br)cc1)c1ccc(NC2=NCCCS2)cc1,16µM,?,?,i,?,i
Cc1ccc(C(=O)C[n+]2ccc3ccccc3c2)cc1,i,?,?,i,?,i
COc1ccc(C)cc1NS(=O)(=O)c1cc(Br)cc2c1N(C(C)=O)C(C)C2 (configuration not stated),i,nt,i,nt,i,i
COC(=O)c1ccc2c(c1)NC(=O)C1CCCN21 (configuration not stated),i,i,nt,i,nt,nt
CCOc1ccc(N2C(=O)NC(=O)/C(=C\c3ccccc3[N+](=O)[O-])C2=O)cc1,i,i,nt,i,nt,?
COCC1CCCN(Cc2ccc3c(c2)CN(C(=O)c2cccnc2OC)CCO3)C1 (configuration not stated),i,nt,nt,nt,nt,nt

# From PubChem BioAssay
